The results in this text go back to the supplement of paper PMC6555819.

In the first assay the test system is PPARg:RXRa DBDmut IVT, anti-RXR (DBD mutation: RXRa K156A/R161A, NR concentration 270 nM, RXRa partner concentration 90 nM). Nature of the assay: PBM binding z-score (relative to random genomic background probes); higher = stronger binding; sequences stand for … in GC…GCGATTGACAGCGTAGAATGAAGG
The gist of the method: (§1)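 On custom Agilent 4×180K arrays, double-stranded probes with 34-nt variable regions carried direct-repeat seeds, single-nucleotide variants, half-site ablations or random human genomic background. Ligand-free nuclear receptor dimers were applied for 1 h, and binding was read with antibodies against each partner (one per run). Binding z-scores come from regression-normalized fluorescence, with the random background probes as reference.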
GCGACTAGGGCATCAGCAGGTTACCATAACTTAA gave a PBM binding z-score of 4.76.
GATACAGTGTCAAGGCCAGAGTACGCGTATTGAT gave a PBM binding z-score of 0.318.
Still for that read-out and setting: under GCGACTGGGGCATCAGCAGGTTTCCATAACTTAA stands 3.74; under CCGACTGGGGCATAAGGTTACCCTAAGCCAGCCC, 2.4.
Consider AATACAGGGTCATCGTAGGCCAGCGTACGCACAG, for which the PBM binding z-score was 2.7.
Same read-out and setting: then GCGACTGGGGCATCAGCAGATTACCATAACTTAA, with 4.
The sequence GGACCGAGGGCAAAGTTGATAGCATCTGTCGACG had a PBM binding z-score of 0.973.
Still for that read-out and setting: then CGGACTAGGTCATTGACAGGACAGTGAATAGTAA, with 7.36.
Sequence CGTCAAAGTTTAACTAAGGTAACGTAAAGCACGC gave a PBM binding z-score of 0.271.
Sequence ATATGTAGGTTAGCTGGGGTCATACAGACTAGGC had a PBM binding z-score of 6.97.
GCGGCTAGGTCAACTGATGGTCAGCTAAAGCTCG returned a PBM binding z-score of 3.34.
CAGCCTAGGTCATGGCCAGTATAGGAGGAACGTT gave a PBM binding z-score of 2.64.
CCTAGTTGGTCAAGGCCACACACGCTATAGGTAC came in with a PBM binding z-score of 1.25.
The same measure, in the same setting: under CCTTACGGGTCAACGTTATAGCACGGGTGGTACG stands 2.
TCTTGTAGATCAAACAGGTTAAGAAAGCCTGAGT had a PBM binding z-score of 1.7.
CCTAGTTGGTCAGGAGGTCACACTCCGGATATGA returned a PBM binding z-score of 2.49.
Same read-out and setting: under TCTAGCAGGCGAGAGGGTCACTCAAGAGGTACGG stands 0.656; under CGAACGAGGGCATGAGTTGATAGCGAATGCCGAT, 3.22; under TCATATAGGTAAAAGGTGAAAGTAGGTGTGGTAA, 5.54.
On the same count and under the same terms, then ACAGACAGGTGAGTGAAGGTAGCTCAGCTGGACG, with 0.722; and CAAACTAGGTCACAGAGGTCAAAGACCGTGCGTA, with 8.39.
Regarding TGTCAAAGTTCAAAGGTAACGGAAGTATCCACAC, the PBM binding z-score was found to be 0.604.
Same read-out and setting: under CATTACGGGTCACGAGGTTATAGCACGACGAGCG stands 5.61.
For ATCTCTAGGTAAAGTTCAGTTAAAGATCGATAGA, the PBM binding z-score came to 2.25.
The same measure, in the same setting: then CCTACGGGGCCATTCAGAGGTCATTGATCATATG, with 0.224.
Still for that read-out and setting: then AGAATGAGGTTAATATCAGGGAAACAGAATACAT, with 2.82; and CCGACTGGGCCAAGGTCATTGATCAGTCAAAGCA, with 2.08.
The sequence CCTCAGAGGACAGAAGGTCAGAGCTGTCCGCTTT registered a PBM binding z-score of 0.0276.
Still for that read-out and setting: then CGAACTAGGTCATCCAGGAAAGTGAATACATTGA, with 8.18; and ACTATTAGTTGAGACGAGTGCAACCGATAGGTTG, with 0.000618.
In turn, GCTTACGGGTCAAAGGTTATAGCGTGAATAGAAT came in with a PBM binding z-score of 4.36.
Still for that read-out and setting: under ACTATTAGTTGACTTAGGGCAACCGGTACGACGC stands 0.0602.
As for AGATTGAGGTTATACGTAGATCAGGGAAGAAAGT, the PBM binding z-score worked out at 2.54.
Turning to CCTACTAGGTCAATGGTCAGCTAAAGCAGCTCGC, the PBM binding z-score was determined as 7.63.
Turning to ATCTGTAGGTAACAAGTTCAGTGAAAGAGAGGAC, the PBM binding z-score amounted to 2.85.
On the same count and under the same terms, under CAAACTAGGTCAACAGGTCAAAGTCCGCTTCCCG stands 8.61.
The sequence TCTCGGAGGACACGAAAGGTTAGAGCTCGACATC returned a PBM binding z-score of 1.49.
Still for that read-out and setting: under GCTTGTATATCAAGGTTAAGAAAGACTAAGCTAA stands 0.247.
Take TCCGCTAGGTCAACGATGGTCAGCTAATCTGCTA: the PBM binding z-score worked out at 3.72.
As for CCTATGAGTTGACCATAAGGGCAACCGAAGCTCG, the PBM binding z-score was -0.0484.

The next assay has as its system PPARg:RXRa IVT, anti-PPARg (NR concentration 270 nM, RXRa partner concentration 90 nM). The assay is described as above. The essentials:
as §1
On to GCGACTAGGGCATCAGCAGGTTACCATAACTTAA, for which the PBM binding z-score worked out at 3.7.
In turn, GATACAGTGTCAAGGCCAGAGTACGCGTATTGAT displayed a PBM binding z-score of 0.795.
On the same count and under the same terms, then GCGACTGGGGCATCAGCAGGTTTCCATAACTTAA, with 2.62; and CCGACTGGGGCATAAGGTTACCCTAAGCCAGCCC, with 2.69; and AATACAGGGTCATCGTAGGCCAGCGTACGCACAG, with 4.3.
Same read-out and setting: under GCGACTGGGGCATCAGCAGATTACCATAACTTAA stands 2.69; under GGACCGAGGGCAAAGTTGATAGCATCTGTCGACG, 1.67.
On to CGGACTAGGTCATTGACAGGACAGTGAATAGTAA, for which the PBM binding z-score came out at 7.62.
On the same count and under the same terms, under CGTCAAAGTTTAACTAAGGTAACGTAAAGCACGC stands 1.32; under ATATGTAGGTTAGCTGGGGTCATACAGACTAGGC, 6.06.
GCGGCTAGGTCAACTGATGGTCAGCTAAAGCTCG gave a PBM binding z-score of 3.06.
The same measure, in the same setting: then CAGCCTAGGTCATGGCCAGTATAGGAGGAACGTT, with 2.68.
CCTAGTTGGTCAAGGCCACACACGCTATAGGTAC: the PBM binding z-score was determined as 1.16.
Still for that read-out and setting: under CCTTACGGGTCAACGTTATAGCACGGGTGGTACG stands 3.53; under TCTTGTAGATCAAACAGGTTAAGAAAGCCTGAGT, 0.783.
CCTAGTTGGTCAGGAGGTCACACTCCGGATATGA showed a PBM binding z-score of 3.68.
Same read-out and setting: under TCTAGCAGGCGAGAGGGTCACTCAAGAGGTACGG stands -0.139.
In turn, CGAACGAGGGCATGAGTTGATAGCGAATGCCGAT gave a PBM binding z-score of 2.24.
In turn, TCATATAGGTAAAAGGTGAAAGTAGGTGTGGTAA displayed a PBM binding z-score of 5.11.
ACAGACAGGTGAGTGAAGGTAGCTCAGCTGGACG registered a PBM binding z-score of 0.62.
For the sequence CAAACTAGGTCACAGAGGTCAAAGACCGTGCGTA, the PBM binding z-score turned out to be 9.08.
As for TGTCAAAGTTCAAAGGTAACGGAAGTATCCACAC, the PBM binding z-score stood at 4.88.
The same measure, in the same setting: under CATTACGGGTCACGAGGTTATAGCACGACGAGCG stands 5.99; under ATCTCTAGGTAAAGTTCAGTTAAAGATCGATAGA, 2.63.
Same read-out and setting: under CCTACGGGGCCATTCAGAGGTCATTGATCATATG stands 1.43; under AGAATGAGGTTAATATCAGGGAAACAGAATACAT, 2.7.
On the same count and under the same terms, under CCGACTGGGCCAAGGTCATTGATCAGTCAAAGCA stands 2.75.
In the case of CCTCAGAGGACAGAAGGTCAGAGCTGTCCGCTTT, the PBM binding z-score turned out to be 0.424.
On the same count and under the same terms, under CGAACTAGGTCATCCAGGAAAGTGAATACATTGA stands 8.5; under ACTATTAGTTGAGACGAGTGCAACCGATAGGTTG, 0.0242; under GCTTACGGGTCAAAGGTTATAGCGTGAATAGAAT, 6.22.
In the case of ACTATTAGTTGACTTAGGGCAACCGGTACGACGC, the PBM binding z-score was 0.506.
As to AGATTGAGGTTATACGTAGATCAGGGAAGAAAGT, the PBM binding z-score amounted to 1.38.
Sequence CCTACTAGGTCAATGGTCAGCTAAAGCAGCTCGC registered a PBM binding z-score of 7.77.
Same read-out and setting: under ATCTGTAGGTAACAAGTTCAGTGAAAGAGAGGAC stands 2.64; under CAAACTAGGTCAACAGGTCAAAGTCCGCTTCCCG, 8.71.
Take TCTCGGAGGACACGAAAGGTTAGAGCTCGACATC: the PBM binding z-score stood at 0.57.
With GCTTGTATATCAAGGTTAAGAAAGACTAAGCTAA, the PBM binding z-score came to 0.653.
Still for that read-out and setting: then TCCGCTAGGTCAACGATGGTCAGCTAATCTGCTA, with 3.71; and CCTATGAGTTGACCATAAGGGCAACCGAAGCTCG, with 0.26.
